Test results as given in paper PMC10163288.
A selection follows. No count for the full screen is at hand. A number with no mark means an inactive call.

B1: il10ra_site1_normal_mot_39ab2cb694c8b9c1dc7e65c0d672c93e_0001_000000036_0001_53_65_H_._HHH_b2_05692_af2_0001_0000600025_0000002_0 (protein)
chain: SSSSDEEEEELRELVEEVERLIERNDREEALRVAAEALRLAFRARNPEVLQLLWELAKLLSSSSS
B2: il10ra_site1_sap_13_mot_8756ee2cf497b5429c717dfc0c0bcfd6_0001_000000186_0001_1_13_H_._HHH_b2_05518_af2_0001_0000600027_0000001_0_0001 (protein)
chain: SSSSDLEELARAAVRLIEQAIEWGDEERAKFALLALEMAAEETNDPELRELLEELEKLLRGSSSS
B3: il10ra_site1_sap_25_mot_HHH_b1_08133_000000195_0001_1_19_H_._HHH_b1_03607_0001_0000200023_0000001_0_0001_af2pred_0001 (protein)
chain: SSSSSEEVEELEEEARELIKRNDPEEVLKIIRRLARLAFRLNDPEISKIAIELAELLKKLDSSSS
B4: il10ra_site1_normal_mot_HHH_b2_02337_000000026_0001_38_52_H_._HHH_b2_04211_af2_0001_0000300011_0000002_0 (protein)
chain: SSSSDEEREEIEELIKEFEELLERGDREEAVRVVTEALQFALKLGDQELLKRIWELVKSLSSSSS
B5: il10ra_site1_sap_17_mot_HHH_b1_06914_000000280_0001_1_18_H_._HHH_b2_08155_0001_0000100009_0000001_0_0001 (protein)
chain: SSSSDEANERVWELLREALHIDDPEEAREVVEEAAEIAEERNNRVLLHNIRFLLRQLEKGSSSSS
B6: il10ra_site1_sap_23_mot_HHH_b1_08616_000000009_0001_1_19_H_._HHH_b2_04715_af2_0001_0000100004_0000001_0_0001 (protein)
chain: SSSSSDQEEQLIRALLWFAEWTSNPTARRLMLEQAERHARELGNEELREEVERVEKELEESSSSS
B7: il10ra_site1_normal_mot_HHH_b1_05056_000000217_0001_1_20_H_._HHH_b2_03866_0001_0000200011_0000001_0 (protein)
chain: SSSSSSEEREEVEELLEEAEHVDDLRELARILAEAVRFAYEGKDEEALQLVWEVVRRLFSSSSSS
B8: il10ra_site1_sap_16_mot_HHH_b2_00943_af2_000000149_0001_1_17_H_._HHH_b1_06222_0001_0000300032_0000001_0_0001_af2pred_dldesign_0_af2pred (protein)
chain: SSSSSPENEELVRLIREVAELLYDGKPEEAREKLKEAEELTEKLGDEIFKRNIELLRKELESSSS
B9: il10ra_site1_sap_16_mot_HHH_b1_06789_af2_000000041_0001_1_20_H_._HHH_b1_04240_af2_0001_0000500015_0000001_0_0001 (protein)
chain: SSSSSDEEYEEEVERLLEEAEKIPDPREAAEVLLKALRVALRGNDPELLHLVWEVLEEISSSSSS
B10: il10ra_site1_normal_mot_HHH_b1_06057_000000129_0001_22_38_H_._HHH_b2_05766_0001_0000200026_0000001_0 (protein)
chain: SSSSDRTARWSVEFALRVAEELAKRDPERARELLEHLAELLKEARDEELLEEVERLLEEIGSSSS
B11: il10ra_site1_normal_mot_HHH_b2_08287_af2_000000247_0001_1_16_H_._HHH_b2_07820_0001_0000300057_0000001_0_af2pred_0001 (protein)
chain: SSSSDEEEEEVKELLEEAKRIDDPRERTRVLVEAYALAFELNNPELEELVKEVAIELLERSSSSS
B12: il10ra_site1_sap_19_mot_HHH_b1_04514_000000156_0001_1_18_H_._HHH_b1_01679_0001_0000100001_0000001_0_0001_af2pred_0001 (protein)
chain: SSSSSSEAEKEVAKILIEVLRLNDEEAAERISHLLIRLIVEGDERLIEEIRELFEEVEENSSSSS
B13: il10ra_site1_normal_mot_HHH_b1_05672_af2_000000246_0001_1_19_H_._ems_3hC_444_af2_0001_0000400050_0000001_0 (protein)
chain: SSDLREEFSRVLIRAVRAAARHDEEKAEELVRRAEEIAEELGDEELERYVEIVKNFVESATRSSS
B14: il10ra_site1_sap_24_mot_HHH_b2_00622_af2_000000153_0001_40_57_H_._1ad9cd31332199d645683f25bccb3f2f_0001_af2_0001_0000400010_0000001_0_0001 (protein)
chain: SSSSSDEEAEEQVEELLEEAKRIEDREEVLRLLIEANRIAFRAGNDELQREIWRVAQELSSSSSS
B15: il10ra_site1_sap_19_mot_HHH_b1_01585_000000217_0001_1_18_H_._HHH_b1_05870_af2_0001_0000200018_0000002_0_0001 (protein)
chain: SSSSSRAEKVREILEEVVELQRQGDKEEAERLLEELLEELEELGDVNSLVNVEYLLRAVRKSSSS
B16: il10ra_site1_normal_mot_HHH_b1_01827_000000263_0001_1_19_H_._HHH_b2_07433_0001_0000500029_0000001_0_af2pred_0001 (protein)
chain: SSSSSTEEVERVIKLIRRALEIEDEEERRRLLEEAVELAEEGGNLVLLISARFALEDVEQSSSSS
B17: il10ra_site1_sap_10_mot_HHH_b1_05704_af2_000000048_0001_1_18_H_._HHH_b2_04382_0001_0000100002_0000001_0_0001_af2pred_0001 (protein)
chain: SSSSSEEEERVELALRFVKFLLKAGDPEAARFFVEWALEKAKELGNEELEEEAEELLREARSSSS
B18: il10ra_site1_sap_18_mot_HHH_b2_04327_000000030_0001_41_55_H_._HHH_b2_03484_af2_0001_0000400008_0000001_0_0001_af2pred_0001 (protein)
chain: SSSSSSSEEEELMQLAAEISRHASPEEIRRLFELLVRLYHEGDPELKEELRELIEEIKSSSSSSS
B19: il10ra_site1_normal_mot_HHH_b2_07144_000000289_0001_1_18_H_._HHH_b1_03935_0001_0000100008_0000001_1 (protein)
chain: SSSSSEEAEELYELSREVAHLHREGDEEEAKRLLEEAIELAEELGNFNILFALELLLRQLSSSSS
B20: il10ra_site1_sap_20_mot_HHH_b2_00093_af2_000000025_0001_40_54_H_._HHH_b2_05679_0001_0000100006_0000001_0_0001_af2pred_0001 (protein)
chain: SSSSSIHERDVELALLAARLLAERGDPEAVREALELARRQAESTNNEELEELVEEVERELSSSSS
B21: il10ra_site1_normal_mot_8756ee2cf497b5429c717dfc0c0bcfd6_0001_000000186_0001_1_13_H_._HHH_b1_06578_af2_0001_0000300032_0000001_1_af2pred_0001 (protein)
chain: SSSSSIAEEVFRLLREAAELYHEGDKEKAEEILKEAEELAEEANDEIAKVIIEFLKRAIENSSSS
B22: il10ra_site1_normal_mot_HHH_b1_00566_000000151_0001_22_39_H_._HHH_b1_00313_af2_0001_0000700014_0000001_0 (protein)
chain: SSSSDEREEIAILVAEAIILAERRGDKEVAEELWQLLVEAYYHGDPELFREVEELAEKFLSSSSS
B23: il10ra_site1_sap_26_mot_HHH_b2_06857_af2_000000179_0001_42_54_H_._HHH_b1_00069_af2_0001_0000100009_0000001_0_0001_af2pred_0001 (protein)
chain: SSSSSEEREEIYRLIREALELLANGNPEEAEEVLEEAERLAKEANSPLFEFALEAARRKVKSSSS
B24: il10ra_site1_normal_mot_HHH_b2_08186_000000021_0001_43_56_H_._HHH_b1_02914_0001_0000400023_0000001_0 (protein)
chain: SSSSDREERIQELLEEAEELAKEGNPEEAARLLQEAIRLAFELGDEELLKEIWEVLRKVASSSSS

Target: il10ra, Q13651
Assay: yeast display titration

il10ra, Q13651, sequence (Q13651 whole entry): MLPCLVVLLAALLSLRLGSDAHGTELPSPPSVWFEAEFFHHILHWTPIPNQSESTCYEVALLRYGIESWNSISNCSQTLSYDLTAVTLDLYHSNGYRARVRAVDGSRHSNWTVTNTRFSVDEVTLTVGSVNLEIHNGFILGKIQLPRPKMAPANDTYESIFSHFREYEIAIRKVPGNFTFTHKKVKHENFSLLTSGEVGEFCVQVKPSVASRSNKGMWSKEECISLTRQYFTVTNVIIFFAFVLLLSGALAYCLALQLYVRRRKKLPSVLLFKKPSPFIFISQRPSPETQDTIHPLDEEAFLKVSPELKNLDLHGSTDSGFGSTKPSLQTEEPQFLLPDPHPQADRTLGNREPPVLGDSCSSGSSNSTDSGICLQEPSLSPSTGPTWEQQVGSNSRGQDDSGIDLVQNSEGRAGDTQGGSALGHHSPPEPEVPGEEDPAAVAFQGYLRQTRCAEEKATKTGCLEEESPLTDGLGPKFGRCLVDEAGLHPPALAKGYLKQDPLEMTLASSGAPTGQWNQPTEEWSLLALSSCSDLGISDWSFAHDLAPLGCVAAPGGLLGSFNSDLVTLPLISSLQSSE

| Binder | apparent Kd |
| --- | --- |
| B1 | no binding seen |
| B2 | no binding seen |
| B3 | > 233 nM |
| B4 | no binding seen |
| B5 | no binding seen |
| B6 | no binding seen |
| B7 | no binding seen |
| B8 | no binding seen |
| B9 | no binding seen |
| B10 | no binding seen |
| B11 | no binding seen |
| B12 | no binding seen |
| B13 | no binding seen |
| B14 | no binding seen |
| B15 | no binding seen |
| B16 | no binding seen |
| B17 | no binding seen |
| B18 | no binding seen |
| B19 | no binding seen |
| B20 | no binding seen |
| B21 | no binding seen |
| B22 | 233 to 399 nM (active) |
| B23 | no binding seen |
| B24 | no binding seen |
